The target of experiment [1] is T1, Tyrosine-protein kinase ITK/TSK (Homo sapiens) (UniProt Q08881).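 Note: values are mean percent inhibition of ITK from the GSK PKIS screen.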
T1 sequence (whole entry): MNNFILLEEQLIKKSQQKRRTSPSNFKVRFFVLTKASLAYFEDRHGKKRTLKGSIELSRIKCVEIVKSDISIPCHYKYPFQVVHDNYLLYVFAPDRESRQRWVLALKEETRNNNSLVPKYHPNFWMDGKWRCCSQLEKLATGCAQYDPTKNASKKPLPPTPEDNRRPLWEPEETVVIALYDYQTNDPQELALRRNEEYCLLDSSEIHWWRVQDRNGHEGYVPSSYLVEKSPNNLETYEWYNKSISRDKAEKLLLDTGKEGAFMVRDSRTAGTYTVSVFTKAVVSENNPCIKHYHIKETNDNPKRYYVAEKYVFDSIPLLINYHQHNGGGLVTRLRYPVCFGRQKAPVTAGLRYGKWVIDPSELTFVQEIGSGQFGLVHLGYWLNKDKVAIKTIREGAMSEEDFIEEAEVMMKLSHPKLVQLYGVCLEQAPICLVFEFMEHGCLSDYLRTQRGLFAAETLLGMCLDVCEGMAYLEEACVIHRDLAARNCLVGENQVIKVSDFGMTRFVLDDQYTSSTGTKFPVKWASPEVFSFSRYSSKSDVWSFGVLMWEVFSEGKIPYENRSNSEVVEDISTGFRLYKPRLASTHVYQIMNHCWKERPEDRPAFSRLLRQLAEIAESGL
The following applies: at 1 µM.

Experiment [2] addresses Tyrosine-protein kinase JAK1 (Homo sapiens) (UniProt P23458). The following applies: at 0.1 µM.
Experiment [3] has the same target. The following applies: at 1 µM.
The target of experiment [4] is Tyrosine-protein kinase JAK2 (Homo sapiens) (UniProt O60674). The following applies: at 0.1 µM.
The target is the same in experiment [5]. Particulars: at 1 µM.
Experiment [6] addresses T2, Tyrosine-protein kinase JAK3 (Homo sapiens) (UniProt P52333).
T2 sequence (whole entry): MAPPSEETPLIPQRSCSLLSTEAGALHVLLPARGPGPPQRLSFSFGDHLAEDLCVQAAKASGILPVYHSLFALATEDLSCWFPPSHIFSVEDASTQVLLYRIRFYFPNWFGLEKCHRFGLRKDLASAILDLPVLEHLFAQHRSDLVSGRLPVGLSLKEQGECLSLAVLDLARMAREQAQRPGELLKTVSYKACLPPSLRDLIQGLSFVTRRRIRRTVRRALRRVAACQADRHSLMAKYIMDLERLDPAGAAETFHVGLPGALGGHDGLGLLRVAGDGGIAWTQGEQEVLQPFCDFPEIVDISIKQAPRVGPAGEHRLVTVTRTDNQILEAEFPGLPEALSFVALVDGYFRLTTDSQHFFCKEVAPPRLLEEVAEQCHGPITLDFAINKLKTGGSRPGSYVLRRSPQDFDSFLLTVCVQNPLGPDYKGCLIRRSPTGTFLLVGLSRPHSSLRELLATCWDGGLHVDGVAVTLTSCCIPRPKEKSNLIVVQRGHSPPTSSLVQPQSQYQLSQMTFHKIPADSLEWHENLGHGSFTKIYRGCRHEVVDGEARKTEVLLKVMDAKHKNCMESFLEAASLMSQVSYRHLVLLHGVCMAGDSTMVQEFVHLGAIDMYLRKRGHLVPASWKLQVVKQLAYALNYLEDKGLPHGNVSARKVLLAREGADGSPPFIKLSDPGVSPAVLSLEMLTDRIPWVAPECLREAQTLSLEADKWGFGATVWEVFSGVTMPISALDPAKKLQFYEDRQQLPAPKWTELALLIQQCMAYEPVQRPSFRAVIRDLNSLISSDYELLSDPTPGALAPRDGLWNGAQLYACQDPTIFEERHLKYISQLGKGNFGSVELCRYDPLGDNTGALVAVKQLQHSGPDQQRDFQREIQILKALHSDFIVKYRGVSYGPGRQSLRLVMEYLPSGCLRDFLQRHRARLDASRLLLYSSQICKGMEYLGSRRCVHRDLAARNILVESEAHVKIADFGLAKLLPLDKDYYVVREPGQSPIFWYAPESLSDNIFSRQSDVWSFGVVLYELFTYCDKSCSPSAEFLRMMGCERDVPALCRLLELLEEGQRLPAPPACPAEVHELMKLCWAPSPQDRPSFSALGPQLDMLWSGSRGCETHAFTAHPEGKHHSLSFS
Particulars: at 0.1 µM.

The target of experiment [7] is T2, Tyrosine-protein kinase JAK3 (Homo sapiens). Particulars: at 1 µM.
In experiment [8] the target is Vascular endothelial growth factor receptor 2 (Homo sapiens) (UniProt P35968). Particulars: at 0.1 µM.
For experiment [9] the target is unchanged. Particulars: at 1 µM.
In experiment [10] the target is Mast/stem cell growth factor receptor Kit (Homo sapiens) (UniProt P10721). The following applies: at 0.1 µM.
Experiment [11] has the same target. The following applies: at 1 µM.
The subject of experiment [12] is Mast/stem cell growth factor receptor Kit (Homo sapiens), P10721 [D816V]. The following applies: at 0.1 µM.
Experiment [13] has the same test system. The following applies: at 1 µM.
Experiment [14] has as its system Mast/stem cell growth factor receptor Kit (Homo sapiens), P10721 [T670I]. The following applies: at 0.1 µM.
Experiment [15] has the same test system. The following applies: at 1 µM.
The test system of experiment [16] is Mast/stem cell growth factor receptor Kit (Homo sapiens), P10721 [V560G]. The following applies: at 0.1 µM.
Experiment [17] has the same test system. The following applies: at 1 µM.
Experiment [18] addresses Tyrosine-protein kinase Lck (Homo sapiens) (UniProt P06239). The following applies: at 0.1 µM.
Experiment [19] shares this target. Particulars: at 1 µM.
For experiment [20], the target named is Leukocyte tyrosine kinase receptor (Homo sapiens) (UniProt P29376). Particulars: at 0.1 µM.

Six molecules from ChEMBL document CHEMBL1961873, “Compounds: GSK PKIS; Assays: Nanosyn kinase panel” (2012) can be followed below.

In general, inhibition refers to the change of the read-out against control, counted positive when it falls.

Vascular endothelial growth factor receptor 2 (Homo sapiens), sequence (P35968 whole entry): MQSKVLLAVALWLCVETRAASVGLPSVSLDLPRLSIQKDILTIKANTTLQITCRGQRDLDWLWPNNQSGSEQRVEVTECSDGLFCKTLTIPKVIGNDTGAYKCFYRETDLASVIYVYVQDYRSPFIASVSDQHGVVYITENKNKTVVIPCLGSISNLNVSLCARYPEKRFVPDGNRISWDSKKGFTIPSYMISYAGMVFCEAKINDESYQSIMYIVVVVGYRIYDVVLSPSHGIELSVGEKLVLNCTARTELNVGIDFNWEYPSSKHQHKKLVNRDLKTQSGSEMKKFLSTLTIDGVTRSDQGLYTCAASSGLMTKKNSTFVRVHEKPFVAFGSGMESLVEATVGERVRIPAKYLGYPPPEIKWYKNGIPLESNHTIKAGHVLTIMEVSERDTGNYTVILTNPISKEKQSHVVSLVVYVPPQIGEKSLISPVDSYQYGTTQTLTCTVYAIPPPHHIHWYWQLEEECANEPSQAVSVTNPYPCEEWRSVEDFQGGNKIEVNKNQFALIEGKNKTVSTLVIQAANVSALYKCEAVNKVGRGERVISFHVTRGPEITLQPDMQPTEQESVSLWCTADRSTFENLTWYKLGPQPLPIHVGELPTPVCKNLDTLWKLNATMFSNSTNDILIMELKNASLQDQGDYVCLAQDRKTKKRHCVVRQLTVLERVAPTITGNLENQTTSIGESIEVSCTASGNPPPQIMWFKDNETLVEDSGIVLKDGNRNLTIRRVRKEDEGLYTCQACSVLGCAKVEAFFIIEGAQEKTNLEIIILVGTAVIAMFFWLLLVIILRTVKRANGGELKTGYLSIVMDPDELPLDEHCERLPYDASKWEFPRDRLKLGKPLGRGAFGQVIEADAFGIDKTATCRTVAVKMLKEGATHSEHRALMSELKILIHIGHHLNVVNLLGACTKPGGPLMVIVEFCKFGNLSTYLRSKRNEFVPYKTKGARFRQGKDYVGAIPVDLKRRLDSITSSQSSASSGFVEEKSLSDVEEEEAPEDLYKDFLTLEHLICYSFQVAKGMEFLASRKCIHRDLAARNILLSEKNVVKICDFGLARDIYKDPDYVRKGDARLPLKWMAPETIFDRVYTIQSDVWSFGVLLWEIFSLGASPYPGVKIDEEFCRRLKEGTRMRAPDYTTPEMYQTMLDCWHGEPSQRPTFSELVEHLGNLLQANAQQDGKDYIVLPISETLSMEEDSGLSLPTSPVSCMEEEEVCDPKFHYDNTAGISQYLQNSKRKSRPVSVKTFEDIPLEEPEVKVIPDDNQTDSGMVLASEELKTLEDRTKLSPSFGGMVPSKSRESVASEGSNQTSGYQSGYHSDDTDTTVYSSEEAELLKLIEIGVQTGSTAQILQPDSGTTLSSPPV
Mast/stem cell growth factor receptor Kit (Homo sapiens), P10721 [D816V], sequence (P10721 whole entry D816V): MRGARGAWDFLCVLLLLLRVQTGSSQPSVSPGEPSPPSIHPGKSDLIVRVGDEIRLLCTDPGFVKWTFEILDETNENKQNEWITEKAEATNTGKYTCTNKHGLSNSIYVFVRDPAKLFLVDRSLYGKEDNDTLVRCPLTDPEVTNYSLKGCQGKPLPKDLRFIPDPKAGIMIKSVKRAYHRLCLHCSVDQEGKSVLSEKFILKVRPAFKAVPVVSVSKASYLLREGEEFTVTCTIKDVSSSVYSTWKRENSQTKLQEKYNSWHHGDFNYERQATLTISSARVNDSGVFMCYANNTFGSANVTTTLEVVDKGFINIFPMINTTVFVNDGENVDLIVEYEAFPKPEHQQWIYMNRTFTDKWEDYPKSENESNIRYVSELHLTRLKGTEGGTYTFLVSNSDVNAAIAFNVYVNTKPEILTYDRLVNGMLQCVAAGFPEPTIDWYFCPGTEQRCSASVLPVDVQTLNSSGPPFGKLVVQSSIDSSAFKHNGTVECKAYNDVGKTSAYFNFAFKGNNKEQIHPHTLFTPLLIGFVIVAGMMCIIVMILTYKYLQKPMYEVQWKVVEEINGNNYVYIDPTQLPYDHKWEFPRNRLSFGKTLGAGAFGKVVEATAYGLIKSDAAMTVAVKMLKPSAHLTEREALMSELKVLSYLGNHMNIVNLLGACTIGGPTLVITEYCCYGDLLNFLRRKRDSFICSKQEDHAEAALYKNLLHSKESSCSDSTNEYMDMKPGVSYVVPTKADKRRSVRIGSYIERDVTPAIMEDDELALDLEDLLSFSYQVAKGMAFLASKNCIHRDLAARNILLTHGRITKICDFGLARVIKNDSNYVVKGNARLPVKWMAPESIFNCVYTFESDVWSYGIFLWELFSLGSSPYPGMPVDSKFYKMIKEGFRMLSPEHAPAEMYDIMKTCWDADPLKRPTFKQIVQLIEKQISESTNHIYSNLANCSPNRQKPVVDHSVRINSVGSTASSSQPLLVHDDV
Leukocyte tyrosine kinase receptor (Homo sapiens), sequence (P29376 whole entry): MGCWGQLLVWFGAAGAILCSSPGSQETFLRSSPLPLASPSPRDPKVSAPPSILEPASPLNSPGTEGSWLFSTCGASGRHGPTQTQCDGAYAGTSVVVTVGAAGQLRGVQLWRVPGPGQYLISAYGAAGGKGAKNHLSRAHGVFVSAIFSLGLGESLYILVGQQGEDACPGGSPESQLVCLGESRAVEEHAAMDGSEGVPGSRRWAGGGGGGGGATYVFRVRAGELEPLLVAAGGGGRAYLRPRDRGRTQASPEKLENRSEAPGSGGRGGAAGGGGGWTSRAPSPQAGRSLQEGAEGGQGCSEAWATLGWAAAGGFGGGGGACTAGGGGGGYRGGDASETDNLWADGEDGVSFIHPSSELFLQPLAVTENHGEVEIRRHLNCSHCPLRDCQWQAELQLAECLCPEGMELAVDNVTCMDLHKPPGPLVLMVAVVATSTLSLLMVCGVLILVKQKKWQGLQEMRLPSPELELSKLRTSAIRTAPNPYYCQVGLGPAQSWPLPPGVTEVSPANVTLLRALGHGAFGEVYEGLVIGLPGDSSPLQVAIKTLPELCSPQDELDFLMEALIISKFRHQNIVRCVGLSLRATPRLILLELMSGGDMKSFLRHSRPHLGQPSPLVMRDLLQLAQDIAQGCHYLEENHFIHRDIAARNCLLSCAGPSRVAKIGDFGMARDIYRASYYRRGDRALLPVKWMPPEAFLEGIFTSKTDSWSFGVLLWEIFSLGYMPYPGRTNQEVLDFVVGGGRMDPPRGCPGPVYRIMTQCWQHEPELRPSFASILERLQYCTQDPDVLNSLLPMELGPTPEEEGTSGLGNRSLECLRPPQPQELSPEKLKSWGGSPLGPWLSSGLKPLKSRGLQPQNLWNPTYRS
Tyrosine-protein kinase JAK2 (Homo sapiens), sequence (O60674 whole entry): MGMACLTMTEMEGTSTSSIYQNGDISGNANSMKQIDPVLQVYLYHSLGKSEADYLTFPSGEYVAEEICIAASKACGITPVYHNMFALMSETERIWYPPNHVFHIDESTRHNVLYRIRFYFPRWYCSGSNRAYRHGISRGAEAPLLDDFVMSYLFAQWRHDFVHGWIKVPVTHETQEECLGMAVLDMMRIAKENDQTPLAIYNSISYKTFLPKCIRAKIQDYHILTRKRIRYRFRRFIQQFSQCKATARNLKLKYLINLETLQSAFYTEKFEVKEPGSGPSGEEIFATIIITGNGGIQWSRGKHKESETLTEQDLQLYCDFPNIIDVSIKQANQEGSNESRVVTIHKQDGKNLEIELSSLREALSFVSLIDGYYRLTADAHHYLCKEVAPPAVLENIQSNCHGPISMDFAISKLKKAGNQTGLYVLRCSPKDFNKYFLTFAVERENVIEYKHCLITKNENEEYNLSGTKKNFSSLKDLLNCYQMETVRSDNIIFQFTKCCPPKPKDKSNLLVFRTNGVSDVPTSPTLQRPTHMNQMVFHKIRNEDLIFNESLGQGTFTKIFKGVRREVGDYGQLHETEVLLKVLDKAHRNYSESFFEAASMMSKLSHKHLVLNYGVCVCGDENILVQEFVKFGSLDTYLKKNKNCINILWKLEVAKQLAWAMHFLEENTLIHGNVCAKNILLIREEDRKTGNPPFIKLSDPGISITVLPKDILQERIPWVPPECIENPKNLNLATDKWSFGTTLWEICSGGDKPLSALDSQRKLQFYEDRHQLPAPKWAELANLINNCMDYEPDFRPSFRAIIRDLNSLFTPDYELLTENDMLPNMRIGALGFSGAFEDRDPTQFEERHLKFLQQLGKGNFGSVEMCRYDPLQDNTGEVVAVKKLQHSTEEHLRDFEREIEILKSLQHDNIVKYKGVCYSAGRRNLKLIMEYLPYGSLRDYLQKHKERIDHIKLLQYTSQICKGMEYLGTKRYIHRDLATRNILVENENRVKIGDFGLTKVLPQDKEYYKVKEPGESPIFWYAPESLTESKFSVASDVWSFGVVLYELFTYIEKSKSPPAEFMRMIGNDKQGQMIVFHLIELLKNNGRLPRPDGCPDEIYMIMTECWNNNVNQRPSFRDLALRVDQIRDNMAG
Tyrosine-protein kinase Lck (Homo sapiens), sequence (P06239 2-509 limits assumed): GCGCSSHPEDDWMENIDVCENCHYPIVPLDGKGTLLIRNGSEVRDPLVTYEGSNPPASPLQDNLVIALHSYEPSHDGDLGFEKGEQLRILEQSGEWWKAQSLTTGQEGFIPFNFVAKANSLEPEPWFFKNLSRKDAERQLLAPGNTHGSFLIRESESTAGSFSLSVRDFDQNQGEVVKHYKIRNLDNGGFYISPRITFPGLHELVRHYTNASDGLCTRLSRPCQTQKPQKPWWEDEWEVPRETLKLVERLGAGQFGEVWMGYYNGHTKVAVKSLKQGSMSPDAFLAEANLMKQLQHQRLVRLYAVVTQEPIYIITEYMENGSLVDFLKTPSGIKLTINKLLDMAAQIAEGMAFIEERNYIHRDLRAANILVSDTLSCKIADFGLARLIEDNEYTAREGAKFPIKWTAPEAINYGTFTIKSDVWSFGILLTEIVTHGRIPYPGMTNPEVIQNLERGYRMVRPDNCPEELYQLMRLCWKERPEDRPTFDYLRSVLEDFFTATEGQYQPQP
Mast/stem cell growth factor receptor Kit (Homo sapiens), P10721 [V560G], sequence (P10721 whole entry V560G): as the sequence (P10721 whole entry D816V) above, with V560G, V816D counted along it
Mast/stem cell growth factor receptor Kit (Homo sapiens), P10721 [T670I], sequence (P10721 whole entry T670I): as the sequence (P10721 whole entry D816V) above, with T670I, V816D counted along it
Mast/stem cell growth factor receptor Kit (Homo sapiens), sequence (P10721 whole entry): as the sequence (P10721 whole entry D816V) above, with V816D counted along it

With `O=C1NC(=O)C(c2ccc(Cl)cc2)=C1Nc1ccc(Cl)c(C(=O)O)c1`, the inhibition was 0.04% in experiment [1]; -3.25% in [2]; -7.51% in experiment [3]; -0.25% in experiment [4]; -0.22% in experiment [5]; 0.01% in experiment [6]. Besides, the inhibition in experiment [7] is 2.64%; in experiment [8], 4.84%; in experiment [9], 9.16%; in experiment [10], -0.92%; in [11], -0.38%; in experiment [12] it was -3.8%. Further, the inhibition was -3.02% in experiment [13]; -0.88% in experiment [14]; -1.49% in experiment [15]; 2.75% in experiment [16]; 8.56% in [17]; -0.44% in [18]. Moreover, the inhibition in experiment [19] was 0.35%; in experiment [20], -1.15%.

As for `O=C1NC(=O)C(N2CCc3ccccc32)=C1c1ccc(Cl)cc1`, the inhibition in [1] was 2.44%; in experiment [2], 1.13%; in [3] it was 0.25%; in [4], 1.54%; in [5], 2.81%; in experiment [6] it was -1.28%. Also, the inhibition in experiment [7] was found to be 1.36%; in experiment [8], 12.4%; in [9], 14.6%; in [10], 6.61%; in experiment [11] it was 12%; in [12] it was 2.68%. Also, the inhibition in [13] was found to be 2.43%; in [14], 3.14%; in experiment [15], 3.85%; in experiment [16], 7%; in experiment [17], 3.94%; in experiment [18] it was 1.6%. Moreover, the values for the inhibition in experiment [19] and in experiment [20] were 4.29% and 2.8%, respectively.

In the case of `CS(=O)(=O)CCNCc1nc(-c2ccc3ncnc(Nc4ccc(F)c(Cl)c4)c3c2)cs1`, the inhibition in [1] was 0.89%; in experiment [2], 2.86%; in experiment [3], 4.25%; in [4], 0.34%; in [5], 4.99%; in experiment [6], -0.02%. The inhibition in experiment [7] is 3.43%; in experiment [8], 9.85%; in [9], 18.5%; in experiment [10], 3.87%; in experiment [11], 5.11%; in experiment [12], 3.12%. The inhibition in [13] came out at 2.42%; in [14], 1.78%; in [15] it was 2.83%; in experiment [16], 10.4%; in [17], 10.7%; in experiment [18], 3.91%. For the same molecule, the figures for the inhibition in experiment [19] and in experiment [20] were 20% and 2.39%, respectively.

Regarding `CCn1c(-c2nonc2N)nc2cnc(Oc3cccc(NC(=O)c4ccc(OCCN5CCOCC5)cc4)c3)cc21`, the inhibition was 0.94% in experiment [1]; 4.42% in [2]; 12.1% in [3]; 5.74% in [4]; 1.29% in experiment [5]; 0.31% in experiment [6]. In addition, the inhibition was -0.45% in experiment [7]; 5.67% in [8]; 7.83% in experiment [9]; 5.45% in [10]; 3.53% in [11]; 2.71% in experiment [12]. The inhibition was -0.34% in [13]; 2.87% in experiment [14]; 4.8% in experiment [15]; -1.11% in experiment [16]; 2.85% in experiment [17]; 0.98% in experiment [18]. The inhibition in experiment [19] worked out at 4.63%; in experiment [20], 2.7%.

Consider `COc1ccc(-c2coc3ncnc(N)c23)cc1`, for which the inhibition was 1.48% in experiment [1]; 0.98% in experiment [2]; 2.67% in experiment [3]; 1.71% in [4]; 2.08% in experiment [5]; -1.56% in experiment [6]. The inhibition in experiment [7] was found to be 2.35%; in experiment [8], 6.15%; in experiment [9] it was 9%; in [10], 5.17%; in experiment [11], 21.7%; in experiment [12], 5.53%. Besides, the inhibition was -0.06% in experiment [13]; 3.49% in experiment [14]; 1.89% in [15]; 2.72% in [16]; 7.39% in experiment [17]; 1.13% in [18]. Further, the inhibition in [19] was 6.38%; in experiment [20] it was 3.02%.

As to `Nc1ncnc2occ(-c3ccc(NC(=O)Nc4cccc(C(F)(F)F)c4)cc3)c12`, the inhibition in [1] is 12.3%; in experiment [2] it was 0.84%; in experiment [3] it was 11.8%; in [4] it was 1.98%; in experiment [5], 9.83%; in experiment [6], -4.17%. Also, the inhibition is -2.01% in experiment [7]; 73.5% in experiment [8]; 77.3% in experiment [9]; 94.9% in experiment [10]; 97.3% in experiment [11]; 3.24% in experiment [12]. Moreover, the inhibition in experiment [13] came to 6.5%; in experiment [14], 72.5%; in [15], 83.9%; in experiment [16] it was 104%; in experiment [17] it was 97.8%; in [18] it was 12.1%. Further, the inhibition in [19] is 46.7%; in [20], 7.15%.
